Source: PubChem (National Center for Advancing Translational Sciences (NCATS))
RORgamma inh = qHTS for inhibitors of ROR gamma transcriptional activity. AID 2551, 2010. Potency, µM (series often up to 53.6 µM), for inactives: at the highest dose activity change, negative = inhibition, usual class: inhibitors. 310,000 compounds, 5.4% hits. Nuclear receptor ROR-gamma (Mus musculus), P51450. Drosophila S2 Gal4-RORgamma UAS-luciferase reporter, 20 h; note: potency is the fitted concentration of half-maximal effect; nearly all actives have a fitted effect of over 60% in size
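ROR gamma transcriptional activity was tracked as Gal4-UAS luciferase output in stably transfected Drosophila Schneider cells, with compound added 1 hr before 700 uM copper sulfate induction and a 20 hr ambient-temperature incubation.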
TSHR antagonist = Antagonists of the Thyroid Stimulating Hormone Receptor: HTS campaign | 330,000 compounds, 0.2% hits | TSHR-expressing cells, TSH-stimulated cAMP HTRF, 2 h; hits give low values | Thyrotropin receptor (Homo sapiens), P16473 | activity change, negative = inhibition, % at 11.5 µM;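 active = activity change below a set negative limit, meaning inhibition stronger than a set level, cut at about -70% in these data; inconclusive = activity change between two set negative limits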
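Inhibition of cAMP made by TSHR-expressing cells under TSH stimulation (4nM final, EC80; 2 h, 37 deg C) is quantified with a one-step lysis HTRF kit, anti-cAMP cryptate versus cAMP-d2.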
Gal4-VP16 FLuc = VP16 counterscreen qHTS for inhibitors of ROR gamma transcriptional activity. Drosophila S2 Gal4-VP16 UAS-luciferase, luminescence, 20 h. Potency, µM (series often up to 53.6 µM), for the others: top-dose activity, negative = inhibition, actives largely listed as inhibitors. 310,000 compounds, 3.5% hits. AID 2546, 2010;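 note: Gal4-VP16 expression switched on by copper sulfate through the metallothionein promoter; potency is the fitted concentration of half-maximal effect; nearly all actives have a fitted effect of over 50% in size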
ELG1 DNA repair = qHTS screen for small molecules that inhibit ELG1-dependent DNA repair in human embryonic kidney (HEK293T) cells expressing luciferase-tagged ELG1; HEK293T ELG1-luciferase reporter, luminescence, 16 h; DNA damage induced by 5-fluorouridine; Potency, µM (series often up to 46.1 µM), without a hit: at the highest dose activity change, negative = inhibition, actives largely listed as inhibitors; 330,000 compounds, 2.3% hits; AID 504467, 2011; note: potency is the fitted concentration of half-maximal effect; nearly all actives have a fitted effect of over 55% in size
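In this reporter screen, reduction of luminescence relative to DMSO vehicle indicated activity. Compounds and 5-fluorouridine were added together to 2,000 cells per well, incubated for 16 hr at 37 °C, then developed with ONE-Glo.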
B2AR arrestin = qHTS assay of beta-arrestin-biased ligands of beta2-adrenergic receptor; Beta-2 adrenergic receptor (Homo sapiens), P07550; 330,000 compounds, 0.02% hits; AID 492947, 2010; Potency, µM (top dose mostly 46.1 µM), inactives show top-dose activation, hits mostly activators; beta-arrestin recruitment to beta2AR, cell-based reporter;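 note: potency is the fitted concentration of half-maximal effect; 0% = DMSO controls and full agonism = EC100 isoproterenol or metaproterenol; nearly all actives have a fitted effect of over 65% in size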
Target sequence (P07550 whole entry, looked up): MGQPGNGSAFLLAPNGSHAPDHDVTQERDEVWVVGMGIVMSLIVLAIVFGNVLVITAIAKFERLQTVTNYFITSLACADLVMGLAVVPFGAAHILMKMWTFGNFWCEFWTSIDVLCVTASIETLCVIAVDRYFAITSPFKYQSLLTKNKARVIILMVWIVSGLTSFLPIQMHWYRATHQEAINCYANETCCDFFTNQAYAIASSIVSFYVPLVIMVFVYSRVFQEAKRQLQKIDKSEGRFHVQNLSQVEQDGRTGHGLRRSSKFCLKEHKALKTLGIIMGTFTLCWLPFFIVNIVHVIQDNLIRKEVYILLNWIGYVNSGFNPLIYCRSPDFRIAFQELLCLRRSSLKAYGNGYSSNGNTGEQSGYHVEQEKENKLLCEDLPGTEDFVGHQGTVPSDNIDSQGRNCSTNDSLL
Active calls of the source: *; ? = inconclusive; / = no result shown; [ ] = remark or other dose. An excerpt weighted towards active compounds, which were near 7.5% of everything screened. Unless noted, calls come from the whole dose curve; as a rule, active = well fitted curve in the direction sought with a large enough effect; inconclusive = small, poorly fitted or top-dose-only effect, or another doubt; inactive = no such curve, though single readings can be large; an effect the other way counts as inactive or inconclusive. Unless noted, % is set by controls: 0 for no effect and ±100 for the full control effect.

SMILES	RORgamma inh	TSHR antagonist	Gal4-VP16 FLuc	ELG1 DNA repair	B2AR arrestin
COc1ccc(-c2cc(C(=O)N3CCCCCC3)c3ccccc3n2)c(OC)c1	-1%	3	1%	?	-1%
O=C(N/N=C\C=C\c1ccc2c(c1)OCO2)c1cccnc1	5.6µM*	-7	11µM*	?	-2%
Cc1ccccc1OCc1nc2ccccc2c(=O)n1/N=C/c1cn[nH]c1-c1ccc(Br)cc1	?	6	?	6.5µM*	0%
CC(C)(C)c1cc(-c2csc(Nc3ccccc3)[n+]2Cc2ccc(C(=O)O)cc2)cc(C(C)(C)C)c1O	40%	-11	-24%	16µM*	0%
CCC(C)C(NC(=O)OC(C)(C)C)C(=O)NC1COC2CC(n3ccc(NC(C)=O)nc3=O)OC12 (stereo unspecified)	-14%	/	-3%	/	/
Cc1sc(NC(=O)CN2CCOCC2)nc1-c1ccc2c(c1)CCN2S(=O)(=O)c1ccccc1	7.1µM*	-41	5.6µM*	?	-1%
Cc1cccc(N=N/C(=C\O)C(=O)c2cccs2)c1	44%	10	-8%	21µM*	0%
Cc1ccc(-c2nn(-c3ccccc3)cc2C(=O)O)o1	25%	-18	-8%	?	0%
Cc1nc(SCC(=O)c2ccccc2)c(C#N)c(-c2ccco2)c1C(=O)NCc1ccco1	5.6µM*	-5	5µM*	?	0%
Nc1c(C(=O)O)sc2nc(-c3ccccc3)cc(-c3ccc(Cl)cc3)c12	?	-16	-7%	?	0%
O=C(O)c1ccccc1SC1CC(=O)N(c2ccccc2)C1=O (stereo unspecified)	13µM*	10	4µM*	1%	0%
Cc1ccc(OCCNCc2ccccc2)c(C)c1	-9%	23	7%	-10%	0%
Cc1cc(C)c(NC(=O)Nc2ccccc2)c(C)n1	/	34	/	0%	0%
COc1cccc2cc(C(C)N(CCCN3CCOCC3)C(=S)Nc3ccccc3C)oc12 (stereo unspecified)	?	9	2%	-18%	0%
C/C(=N\NC(=O)c1ccc(O)cc1)c1ccc2c(c1)OCCO2	/	20	/	?	4%
CCOC(=O)C1=C(Cc2ccc(OC)cc2)C(=O)c2ccccc2C1=O	10µM*	-30	?	7%	0%
COc1ccc(Cn2c(O)c(C=Nc3ccc(C)cc3)c3ccccc3c2=O)cc1	3%	14	-1%	-8%	-1%
Cn1nnnc1N=N/C(=N/Nc1ccccc1)c1ccccc1	0.35µM*	-6	2.2µM*	?	7%
Cc1cc2cc(CNC(=S)NC3CCCCC3)ccc2n1C	14µM*	-4	?	?	0%
S=c1nc2ccccc2c2nc(-c3ccccc3)[nH]n12	0.089µM*	-14	0.35µM*	?	4µM*
C/C=C\C1=C(CO)[C@H](O)[C@H]2OC2[C@@H]1O (stereo partly specified)	0%[10 µM]	/	8%[10 µM]	/	/
Cc1ccc2cccnc2c1NC(=S)NC(=O)c1ccccc1	1.3µM*	-3	3.5µM*	-4%	0%
CCc1ccc(C(=O)NC(=S)Nc2ccc3c(c2)OCCO3)cc1	7.1µM*	-9	7.1µM*	?	0%
O=C(Cc1ccccc1Cl)Nc1nc2ccccc2[nH]1	7.1µM*	-2	?	?	0%
COc1cc(/C=N/NC(=O)c2cccc([N+](=O)[O-])c2)cc(OC)c1O	-18%	-1	8%	17%	0%
SMILES	RORgamma inh	TSHR antagonist	Gal4-VP16 FLuc	ELG1 DNA repair	B2AR arrestin
Cc1cnc(CNc2ncncc2-c2ccccc2CN(C)C)cn1	?	/	2%	/	/
CCCCOC(=O)c1[nH]c2c(c1C)C(=O)CC(c1cc(OC)c(OC)c(OC)c1)C2 (stereo unspecified)	?	-34	?	?	-1%
Cc1cc(NC(=O)COC(=O)c2oc3c(ccc4ccccc43)c2C)no1	?	17	11µM*	?	8%
COCCNc1ccnc(-c2ccccc2C)n1	-2%	/	9%	/	/
Cc1ccc(C(=O)NN2CCOCC2)cc1[N+](=O)[O-]	-10%	-5	-7%	18%	0%
CS(=O)(=O)Nc1cccc(C2=NN(C(=O)c3cccc([N+](=O)[O-])c3)C(c3cccs3)C2)c1 (stereo unspecified)	-4%	-1	-1%	13µM*	0%
Cc1onc(-c2c(Cl)cccc2Cl)c1C(=O)NC(=S)N1CCOCC1	0.16µM*	2	0.71µM*	-17%	7%
CC(C)=CCC/C(C)=C/C=N/NC(=O)c1ccccc1[N+](=O)[O-]	6.3µM*	-4	11µM*	4%	0%
NC[C@@H]1O[C@H](c2ccccc2)Cc2c1ccc(O)c2O	28µM*	-10	25µM*	/	/
Cc1nn(-c2ccccc2)c(NC(=O)NS(=O)(=O)c2ccc(Cl)cc2)c1C#N	0%	/	-7%	/	/
O=C(Nc1ccc([N+](=O)[O-])cc1)c1cc2ccccc2nc1Cl	-1%	6	0%	18µM*	0%
Cc1c(C(=O)NCc2ccc3c(c2)OCO3)oc2ccc(S(=O)(=O)N3CCC(C)CC3)cc12	6%	-16	3%	8.2µM*	0%
O=C1C=C(N2CCCCC2)C2(CCCCC2)O1	-10%	8	11%	11%	0%
COc1ccc(C(=O)Nc2nc3c(s2)Cc2cc(OC)ccc2-3)cc1	?	-30	35µM*	?	0%
COC(=O)c1ccc(C(=O)NC2CCCc3c2cnn3-c2ccccc2F)nc1 (stereo unspecified)	12%	9	5%	?	1%
CC1=CC(C)(C)N2C(=O)C3(C(C#N)=C(N)OC4=C3C(=O)CCC4)c3c(C)c(C)cc1c32 (stereo unspecified)	26%	1	-8%	-5%	0%
COc1ccc(C(=O)N2c3ccccc3CC2C)cc1OC (stereo unspecified)	-1%	/	8%	/	/
CCOc1ccc(CNC(=S)N/N=C/c2cccnc2)cc1	7.9µM*	-2	?	?	0%
CCN1C(=O)[C@H]2[C@H]3[C@H](O)[C@H](O)C/C(=N/NC(=O)OCc4ccc(OC)cc4)[C@H]3CC[C@@H]2C1=O	-25%[10 µM]	/	-6%[10 µM]	/	/
CC(C)(C)c1cc(C(=O)NNC(=O)Nc2ccccc2)n(Cc2ccccc2)n1	0.063µM*	9	-40%	7%	-1%
COc1ccc(NC2C[C@H]3CCCC(=O)N4CC[C@@H](C2)[C@@H]34)cc1 (stereo partly specified)	-2%	/	0%	/	/
CCc1c(C)nc2cc(-c3ccc(OC)c(OC)c3)nn2c1N1CCCC1	-45%	3	?	13µM*	-1%
